Several values for one entry are separate records, joined by “and”; a condition that tells them apart may be missing. Equal values may be shown once. Inconclusive results are not listed. Activity calls are given as the source filed them. Unless noted, calls come from the whole dose curve.
Legend:
[1] = Nuclear factor erythroid 2-related factor 2/antioxidant responsive element (Nrf2/ARE) small molecule agonists: qHTS cell viability counter screen in human keratinocytes (AID 1919968; active = well fitted curve in the direction sought with a large enough effect in the repeat runs; an effect the other way counts as inactive or inconclusive; note: nearly all actives have a fitted effect of over 55% in size; note: potency is the fitted concentration of half-maximal effect)
Method in brief: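 KeratinoSens HaCaT cells, 1,500/well, preincubated 5 h, then exposed to compounds in DMSO for 23 h at 37 C/5% CO2. Viability read as CellTiter-Fluor fluorescence after 1 h, in the same wells as the ARE-luciferase read.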

[2] = biological target: Gonadotropin-releasing hormone receptor (Homo sapiens) (UniProt P30968); experiment: Human gonadotropin-releasing hormone receptor (GnRHR) small molecule agonists, calcium flux assay in GnRHR-HEK293 cells (AID 1920063); note: nearly all actives have a fitted effect of over 35% in size
Method in brief: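 HEK293 cells stably expressing human GnRHR were dye-loaded for 1 h at 37 C. Compound was added in agonist mode and fluorescence (Ex/Em 480/540) recorded kinetically for 3 min. Fifteen concentrations, triplicates.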

[3] = biological target: KiSS-1 receptor (Homo sapiens) (UniProt Q969F8); experiment: Human kisspeptin (KISS1R) small molecule agonists, calcium flux assay in KISS1R-HEK293 cells (AID 1920064; active = well fitted curve in the direction sought with a large enough effect in the repeat runs; an effect the other way counts as inactive or inconclusive)
Method in brief: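 HEK293 cells stably expressing human KISS1R were loaded with calcium dye for 1 h at 37 C, then given compound; fluorescence (Ex/Em 480/540) was read kinetically for 3 min. Fifteen concentrations, triplicate.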

[4] = G protein-coupled receptor (GPCR) small molecule agonists, calcium flux assay: HEK293 wild type cell line counter screen (AID 1920065)
Method in brief: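 Wild-type HEK293 cells plated 18 h, loaded with calcium dye 1 h at 37 C, then compounds added in agonist mode (ATP as positive control). Kinetic fluorescence Ex/Em 480/540 recorded 3 min at 1 sec intervals; 15 concentrations, triplicate.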

[5] = p53 small molecule agonists, cell-based qHTS assay with human liver microsomes: qHTS cell viability counter screen (AID 1963579); note: nearly all actives have a fitted effect of over 45% in size
Method in brief: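 p53RE-bla cells, 4,000/well, dosed 5 hours after plating, with human liver microsomes (0.5 mg/mL final) plus NADPH (0.5 mg/mL final), 16 hours at 37 C. Viability read as CellTiter-Glo luminescence after 30 min at room temperature.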

[6] = p53 small molecule agonists, cell-based qHTS assay with rat liver microsomes: qHTS cell viability counter screen (AID 1963580); note: nearly all actives have a fitted effect of over 45% in size
Method in brief: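 In HCT-116 cells carrying a p53 response element-bla reporter, compounds were metabolically activated in situ by rat liver microsomes with NADPH over 16 h. Cell ATP content then served as the cytotoxicity measure.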

[7] = p53 small molecule agonists, cell-based qHTS assay: qHTS cell viability counter screen (AID 1963581); note: nearly all actives have a fitted effect of over 45% in size
Method in brief: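 p53RE-bla HCT-116 cells, compounds added 5 h after plating and incubated 16 h at 37 C. Cytotoxicity measured in the same wells as intracellular ATP by CellTiter-Glo luminescence after 30 min at room temperature.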

[8] = biological target: 5-hydroxytryptamine receptor 2A (Homo sapiens) (UniProt P28223); experiment: 5-hydroxytryptamine receptor 2A (HTR2A) small molecule antagonists, cell-based qHTS assay (AID 1963586); note: nearly all actives have a fitted effect of over 45% in size
Method in brief: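 Antagonist-mode intracellular calcium assay: DOI (4 nM) added after 5 min compound pre-incubation at room temperature to dye-loaded HTR2A-CHO cells. Fluorescence followed for 3 min, sampled every second.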

[9] = biological target: 5-hydroxytryptamine receptor 2A (Homo sapiens) (UniProt P28223); experiment: 5-hydroxytryptamine receptor 2A (HTR2A) small molecule agonists, cell-based qHTS assay (AID 1963587); note: nearly all actives have a fitted effect of over 30% in size
Method in brief: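 HTR2A-CHO cells, plated 18 h at 37 C/5% CO2, dye-loaded 1 h at 37 C; compounds in DMSO added by pin tool (agonist mode). Intracellular calcium flux read as kinetic fluorescence on FDSS over 2 min at 1 s intervals.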

[10] = biological target: Muscarinic acetylcholine receptor M1 (Homo sapiens) (UniProt P11229); experiment: Cholinergic receptor muscarinic 1 (CHRM1) small molecule agonists, cell-based qHTS assay (AID 1963589); note: nearly all actives have a fitted effect of over 35% in size
Method in brief: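 CHO cells stably expressing human CHRM1 were loaded with calcium dye for 1 h at 37 C, then compound was added in agonist mode. Intracellular calcium fluorescence was followed kinetically at 1 s intervals. Fifteen concentrations were tested in three independent runs.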

[11] = cAMP Responsive Elements (CRE) small molecule agonists, cell-based qHTS assay (AID 1963590)
Method in brief: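 CRE-bla HEK 293T cells, 2,000/well in DMEM with 10% dialyzed FBS and 25 mM HEPES, pre-incubated 18 h at 37 C, then exposed to compound 3 h at 37 C. Beta-lactamase reporter read with LiveBLAzer B/G FRET substrate after 2 h at room temperature.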

[12] = cAMP Responsive Elements (CRE) small molecule antagonists, cell-based qHTS assay (AID 1963591; active = well fitted inhibition curve with a large enough effect in the signal ratio in the repeat runs, not every such curve was filed as active; the % refers to the signal ratio)
Method in brief: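 CRE-bla HEK293T cells plated 18 h, then given compound plus NKH477 at 0.25 uM final for 3 h at 37C. Beta-lactamase reporter read with LiveBLAzer B/G FRET substrate after 2 h at room temperature.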

[13] = biological target: Beta-2 adrenergic receptor (Homo sapiens) (UniProt P07550); experiment: Adrenergic beta2 receptor (ADRB2) small molecule antagonists, cell-based qHTS assay (AID 1963592); note: series mostly up to about 92 µM; nearly all actives have a fitted effect of over 50% in size
Method in brief: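 Cells (CHO, stable ADRB2 overexpression) incubated 18-20hr at 37C; compounds added from DMSO; agonist mix (1nM isoproterenol, 100uM IBMX, 25uM Ro-20-1724) added; 0.5hr RT; d2-cAMP and anti-cAMP-cryptate added; 1hr RT; 665/615 nm read.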

[14] = biological target: Beta-2 adrenergic receptor (Homo sapiens) (UniProt P07550); experiment: Adrenergic beta2 receptor (ADRB2) small molecule agonists, cell-based qHTS assay (AID 1963593);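 note: CHO cells stably overexpressing human ADRB2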
Method in brief: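 CHO cells stably over-expressing ADRB2 were plated overnight at 37C, then dosed with compounds plus a stimulation mix containing 100uM IBMX and 25uM Ro-20-1724 for 0.5hr at room temperature. cAMP was measured by HTRF competition, 1hr.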

[15] = biological target: D(2) dopamine receptor (Homo sapiens) (UniProt P14416); experiment: Dopamine D2 receptor (DRD2) small molecule antagonists, cell-based qHTS assay (AID 1963595; active = well fitted inhibition curve with a large enough effect in the signal ratio in the repeat runs, with a control signal flat; the % refers to the signal ratio)
Method in brief: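 HTRF cAMP read-out at 665 and 620 nm emission (340 nm excitation). Antagonist mode: compounds were tested against 12 nM quinpirole in DRD2-HEK293 cells, with 200 nM NKH477 raising cAMP and 0.1 mM Ro20-1724 blocking its breakdown.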

[16] = p53 small molecule agonists, cell-based qHTS assay with human liver microsomes (AID 1963577)
Method in brief: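 p53RE-bla cells, 4,000/well, compound added after 5 h, with human liver microsomes 0.5 mg/mL and NADPH 0.5 mg/mL final; 16 h at 37 C, then LiveBLAzer 2 h RT, fluorescence.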

[17] = p53 small molecule agonists, cell-based qHTS assay with rat liver microsomes (AID 1963578)
Method in brief: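 p53RE-bla cells, 4,000/well, pre-incubated 5 h, then given compounds plus rat liver microsomes (0.5 mg/mL final) and NADPH (0.5 mg/mL final). Incubation 16 h at 37 C; beta-lactamase reporter read by LiveBLAzer fluorescence after 2 h at room temperature.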

[18] = biological target: Muscarinic acetylcholine receptor M1 (Homo sapiens) (UniProt P11229); experiment: Cholinergic receptor muscarinic 1 (CHRM1) small molecule antagonists, cell-based qHTS assay (AID 1963588); note: nearly all actives have a fitted effect of over 40% in size; note: potency is the fitted concentration of half-maximal effect
Method in brief: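 CHRM1-CHO calcium-flux assay, antagonist mode. Cells were seeded 18 h, dye-loaded 1 h at 37 C and given compound for 5 min at RT, then acetylcholine was added at 50nM. FDSS fluorescence was read 3 min; 15 concentrations, three runs.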

[19] = p53 small molecule agonists, cell-based qHTS assay (AID 1963582; active = well fitted activation curve with a large enough effect in the signal ratio in the repeat runs, not every such curve was filed as active; the % refers to the signal ratio)
Method in brief: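 p53RE-bla reporter cells, compounds added in DMSO after 5 h plating, incubated 16 h at 37 C. Beta-lactamase read via 2 h room-temperature LiveBLAzer B/G FRET substrate, fluorescence intensity.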

[20] = biological target: D(2) dopamine receptor (Homo sapiens) (UniProt P14416); experiment: Dopamine D2 receptor (DRD2) small molecule agonists, cell-based qHTS assay (AID 1963594); note: nearly all actives have a fitted effect of over 35% in size
Method in brief: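 HEK293 cells stably expressing DRD2 were cultured 24 h at 37 C, then given Ro20-1724 (0.1 mM final) and compounds for 10 min at room temperature. NKH477 (200nM) was then added for 30 min. cAMP was read by HTRF.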

Measured: Potency

Chain of Gonadotropin-releasing hormone receptor (Homo sapiens) (P30968 whole entry, looked up): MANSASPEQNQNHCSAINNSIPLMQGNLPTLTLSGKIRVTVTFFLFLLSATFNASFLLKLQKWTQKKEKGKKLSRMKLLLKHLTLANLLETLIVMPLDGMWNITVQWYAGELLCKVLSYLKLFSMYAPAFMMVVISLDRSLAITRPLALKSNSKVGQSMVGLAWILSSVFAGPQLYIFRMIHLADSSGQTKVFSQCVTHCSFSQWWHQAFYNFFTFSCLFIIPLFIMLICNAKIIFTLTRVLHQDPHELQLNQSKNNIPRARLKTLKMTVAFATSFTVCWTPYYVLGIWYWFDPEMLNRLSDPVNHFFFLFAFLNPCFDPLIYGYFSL
Chain of KiSS-1 receptor (Homo sapiens) (Q969F8 whole entry, looked up): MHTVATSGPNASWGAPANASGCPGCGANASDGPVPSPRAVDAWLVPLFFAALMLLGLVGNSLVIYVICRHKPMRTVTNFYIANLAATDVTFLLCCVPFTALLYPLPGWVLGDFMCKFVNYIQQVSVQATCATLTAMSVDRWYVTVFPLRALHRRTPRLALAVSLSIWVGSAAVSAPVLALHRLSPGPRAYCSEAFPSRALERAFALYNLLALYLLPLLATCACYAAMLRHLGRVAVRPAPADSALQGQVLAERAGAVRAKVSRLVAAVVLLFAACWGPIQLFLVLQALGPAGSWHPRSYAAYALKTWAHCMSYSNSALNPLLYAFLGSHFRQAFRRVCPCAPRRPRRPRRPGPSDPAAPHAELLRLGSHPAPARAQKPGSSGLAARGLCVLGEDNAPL
Chain of 5-hydroxytryptamine receptor 2A (Homo sapiens) (P28223 whole entry, looked up): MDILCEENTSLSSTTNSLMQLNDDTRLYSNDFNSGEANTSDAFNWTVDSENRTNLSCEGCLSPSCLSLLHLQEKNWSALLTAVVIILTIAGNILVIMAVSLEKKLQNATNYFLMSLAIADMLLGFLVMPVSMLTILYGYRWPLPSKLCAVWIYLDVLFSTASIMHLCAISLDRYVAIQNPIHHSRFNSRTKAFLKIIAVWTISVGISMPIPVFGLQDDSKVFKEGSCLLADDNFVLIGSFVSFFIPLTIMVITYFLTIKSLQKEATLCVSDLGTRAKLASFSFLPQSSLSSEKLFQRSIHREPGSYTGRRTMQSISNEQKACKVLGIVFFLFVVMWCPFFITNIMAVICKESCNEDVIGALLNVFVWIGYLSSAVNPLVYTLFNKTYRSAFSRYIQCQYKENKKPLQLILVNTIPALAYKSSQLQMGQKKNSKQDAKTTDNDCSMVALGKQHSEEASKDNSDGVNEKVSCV
Chain of Muscarinic acetylcholine receptor M1 (Homo sapiens) (P11229 whole entry, looked up): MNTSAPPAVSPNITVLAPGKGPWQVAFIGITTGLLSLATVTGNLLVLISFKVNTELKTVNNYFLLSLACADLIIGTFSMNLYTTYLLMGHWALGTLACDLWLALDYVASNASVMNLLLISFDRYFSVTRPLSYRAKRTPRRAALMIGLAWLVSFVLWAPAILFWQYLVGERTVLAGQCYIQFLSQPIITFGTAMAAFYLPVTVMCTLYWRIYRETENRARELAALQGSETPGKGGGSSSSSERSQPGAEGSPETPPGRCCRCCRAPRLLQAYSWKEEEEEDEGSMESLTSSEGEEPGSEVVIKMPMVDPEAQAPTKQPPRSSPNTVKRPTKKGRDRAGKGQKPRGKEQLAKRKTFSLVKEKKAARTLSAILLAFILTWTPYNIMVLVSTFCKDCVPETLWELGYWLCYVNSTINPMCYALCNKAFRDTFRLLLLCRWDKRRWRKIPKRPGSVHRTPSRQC
Chain of D(2) dopamine receptor (Homo sapiens) (P14416 whole entry, looked up): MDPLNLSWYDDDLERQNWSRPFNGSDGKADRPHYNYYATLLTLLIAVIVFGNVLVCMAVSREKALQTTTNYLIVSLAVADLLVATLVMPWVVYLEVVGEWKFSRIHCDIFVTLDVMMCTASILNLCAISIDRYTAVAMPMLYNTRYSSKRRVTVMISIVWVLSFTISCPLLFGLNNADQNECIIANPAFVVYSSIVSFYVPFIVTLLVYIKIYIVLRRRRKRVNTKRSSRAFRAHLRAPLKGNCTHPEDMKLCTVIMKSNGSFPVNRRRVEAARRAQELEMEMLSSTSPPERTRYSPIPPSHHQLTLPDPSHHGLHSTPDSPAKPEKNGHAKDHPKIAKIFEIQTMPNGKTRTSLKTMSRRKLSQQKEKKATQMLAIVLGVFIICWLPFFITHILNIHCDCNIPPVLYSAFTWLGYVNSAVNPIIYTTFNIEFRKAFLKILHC
Chain of Beta-2 adrenergic receptor (Homo sapiens) (P07550 whole entry, looked up): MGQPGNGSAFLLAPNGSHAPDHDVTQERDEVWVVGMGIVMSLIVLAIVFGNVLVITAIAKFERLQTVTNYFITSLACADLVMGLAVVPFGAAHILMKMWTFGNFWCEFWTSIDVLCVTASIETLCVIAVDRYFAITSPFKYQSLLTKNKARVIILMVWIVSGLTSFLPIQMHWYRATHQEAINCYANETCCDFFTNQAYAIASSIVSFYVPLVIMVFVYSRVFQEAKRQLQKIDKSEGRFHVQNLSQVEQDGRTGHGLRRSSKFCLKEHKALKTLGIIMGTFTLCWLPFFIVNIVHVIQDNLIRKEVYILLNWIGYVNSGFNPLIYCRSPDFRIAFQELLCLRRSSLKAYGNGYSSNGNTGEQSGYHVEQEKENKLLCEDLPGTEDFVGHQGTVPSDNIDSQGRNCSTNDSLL

O=C(O)CCl
inactive: [1] | [2] | [3] | [4] | [5] | [6] | [7] | [8] | [9] | [10] | [11] | [12] | [13] | [14] | [15]

CC[n+]1c(-c2ccccc2)c2cc(N)ccc2c2ccc(N)cc21
active: [1] 48.3 µM and 7.5 µM | [18] 8.36 µM and 9.18 µM
inactive: [2] | [3] | [4] | [16] | [17] | [7] | [8] | [9] | [10] | [11]

CCNc1nc(NC(C)(C)C)nc(SC)n1
inactive: [1] | [2] | [3] | [4] | [16] | [17] | [5] | [6] | [19] | [8] | [18] | [10] | [11] | [13] | [15]

CCCCCCCCC(=O)NCc1ccc(O)c(OC)c1
inactive: [1] | [2] | [3] | [4] | [5] | [6] | [7] | [8] | [9] | [18] | [10] | [11] | [12] | [14] | [20]

CCCCCCCCSC(=O)Oc1cc(Cl)nnc1-c1ccccc1
inactive: [1] | [2] | [3] | [4] | [16] | [17] | [5] | [7] | [19] | [8] | [9] | [18] | [10] | [12] | [13] | [20] | [15]
